Experiment [1] has as its system DLD1. The experiment in a line: cell viability (CellTiter-Glo) relative to plate median (fraction of plate median); higher = more viable cells. To be noted: 5 µM; treatment time 24 h; reporter: 7TFP. Put shortly:
(§1)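 After seeding in 384-well plates, colorectal cancer cell lines carrying stable lentiviral TCF/Wnt firefly luciferase reporters (7TFP or TCF4/Wnt) were left 24 h. Library compounds were then added at a final 5 µM for 24 h. A Tecan F500 reader measured firefly luciferase or CellTiterGlo luminescence on parallel plates, with each well normalised to the plate median by webcellHTS2 (additive, no log transformation), and two independent replicates averaged.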
For orientation: Cellular ATP, detected with luciferase, serves as a proxy for viable cell number.

A further experiment relates to HCT116. The experiment is described as above. To be noted: 5 µM; treatment time 24 h; reporter: TCF4/Wnt. Put shortly: as §1
The subject of experiment [2] is SW480. The experiment is described as above. To be noted: 5 µM; treatment time 24 h; reporter: 7TFP. Put shortly: as §1
Experiment [3] deals with DLD1. In words: TCF/Wnt firefly luciferase reporter signal relative to plate median (fraction of plate median); higher = higher Wnt reporter signal. To be noted: 5 µM; treatment time 24 h; reporter: 7TFP. An outline of the steps:
as §1

Experiment [4] deals with SW480. Described as above. To be noted: 5 µM; treatment time 24 h; reporter: 7TFP. An outline of the steps: as §1

± gives the standard deviation of the averaged measurements.

`Cc1cc(O)cc2oc(=O)c3c(O)cc(O)cc3c12` [Alternariol]: the cell viability in the experiment on DLD1 [1] worked out at 0.914 ± 0.017; in the experiment with HCT116 it was 0.919 ± 0.013; in the experiment on SW480 [2] it was 1.01 ± 0.03. Further, the “TCF/Wnt firefly luciferase reporter signal” value amounted to 0.861 ± 0.12 in the experiment with DLD1 [3] and 0.992 ± 0.097 with SW480 [4].

Consider `O=C1C=CC(=O)c2c(O)cccc21`, for which the values for the cell viability in the experiment with DLD1 [1], in the experiment with HCT116 and with SW480 [2] were 0.921 ± 0.035, 0.972 ± 0.033 and 0.961 ± 0.016, respectively. For the same compound, the entries for the “TCF/Wnt firefly luciferase reporter signal” value in the experiment on DLD1 [3] and in the experiment with SW480 [4] were 1.03 and 1.08 ± 0.064, respectively.

`CC(=O)O[C@H]1[C@H]2[C@@H](OC(=O)Cc3ccccc3)[C@@H](C)C[C@]2(OC(C)=O)C(=O)/C(C)=C/[C@@H]2[C@H](CC[C@@]13CO3)C2(C)C`: the cell viability in the experiment on DLD1 [1] was 1.06 ± 0.097; in the experiment on HCT116, 1.01 ± 0.086; in the experiment with SW480 [2] it was 1.06 ± 0.021. Besides, the entries for the “TCF/Wnt firefly luciferase reporter signal” value in the experiment with DLD1 [3] and with SW480 [4] were 1.09 ± 0.014 and 1.075 ± 0.0071, respectively.

As to `O=P1(NCCCl)OCCCN1CCCl` (stereo not given), the cell viability with DLD1 [1] amounted to 1.03 ± 0.079; with HCT116, 0.996 ± 0.021; with SW480 [2], 0.973 ± 0.053. The results for the “TCF/Wnt firefly luciferase reporter signal” value in the experiment on DLD1 [3] and in the experiment with SW480 [4] were 0.999 ± 0.28 and 0.97 ± 0.086, respectively.

As to `C=C1[C@@H]2CCC3[C@@](CC[C@@H]4[C@H](C(=O)O)C[C@@H](O[C@@H]5O[C@H](CO)[C@@H](OS(=O)(=O)O)[C@H](OS(=O)(=O)O)[C@H]5OC(=O)CC(C)C)C[C@@]34C)(C2)[C@@H]1O` (stereo not given in full), the values for the cell viability in the experiment on DLD1 [1], in the experiment with HCT116 and with SW480 [2] were 1 ± 0.093, 1.04 ± 0.061 and 1.01 ± 0.054, respectively. Besides, the figures for the “TCF/Wnt firefly luciferase reporter signal” value in the experiment on DLD1 [3] and in the experiment with SW480 [4] were 1.03 ± 0.072 and 0.9585 ± 0.0064, respectively.

In the case of `c1ccc(/N=N/c2ccccc2)cc1`, the results for the cell viability with DLD1 [1], in the experiment on HCT116 and with SW480 [2] were 1.03 ± 0.021, 0.981 ± 0.027 and 1.04 ± 0.028, respectively. Further, the “TCF/Wnt firefly luciferase reporter signal” value in the experiment on DLD1 [3] worked out at 1.04 ± 0.088; in the experiment with SW480 [4], 0.986 ± 0.091.

Consider `C[C@]12CCC(=O)C(O)=C1CC[C@@H]1[C@@H]2CC[C@]2(C)C(=O)CC[C@@H]12`, for which the cell viability worked out at 0.956 ± 0.011 in the experiment with DLD1 [1], 0.996 ± 0.076 in the experiment on HCT116 and 0.9485 ± 0.0021 in the experiment on SW480 [2]. In addition, the “TCF/Wnt firefly luciferase reporter signal” value in the experiment on DLD1 [3] is 1.01 ± 0.023; with SW480 [4], 1.01 ± 0.073.

With `Nc1ccncc1`, the cell viability in the experiment on DLD1 [1] stood at 1.025 ± 0.0071; in the experiment with HCT116, 1.07 ± 0.028; with SW480 [2] it was 1 ± 0.1. Further, the figures for the “TCF/Wnt firefly luciferase reporter signal” value in the experiment on DLD1 [3] and with SW480 [4] were 1.03 ± 0.054 and 1.13 ± 0.071, respectively.

In the case of `O=C1CCC[C@@H]2[C@H]3C[C@@H](CN12)[C@@H]1CCCCN1C3.[O-][Cl+3]([O-])([O-])O`, the cell viability in the experiment on DLD1 [1] was 1.01 ± 0.024; in the experiment with HCT116, 0.956 ± 0.053; in the experiment on SW480 [2], 0.976 ± 0.021. Moreover, the “TCF/Wnt firefly luciferase reporter signal” value was 0.922 ± 0.022 in the experiment with DLD1 [3] and 0.97 ± 0.018 with SW480 [4].

`O=C1NC(=O)C(=O)C(=O)N1`: the cell viability in the experiment on DLD1 [1] came to 1.01 ± 0.057; in the experiment with HCT116, 0.935 ± 0.063; in the experiment on SW480 [2], 0.945 ± 0.014. The “TCF/Wnt firefly luciferase reporter signal” value in the experiment on DLD1 [3] is 0.829 ± 0.03; in the experiment with SW480 [4], 0.901 ± 0.064.

Turning to `CC(=O)O[C@H]1C(=O)[C@@]2(C)[C@H]([C@H](OC(=O)c3ccccc3)[C@]3(O)C[C@H](O)C(C)=C1C3(C)C)[C@]1(OC(C)=O)CO[C@@H]1C[C@@H]2O`, the figures for the cell viability with DLD1 [1], in the experiment with HCT116 and in the experiment with SW480 [2] were 0.951 ± 0.013, 1.04 ± 0.021 and 0.9845 ± 0.0078, respectively. Moreover, the “TCF/Wnt firefly luciferase reporter signal” value was found to be 0.95 ± 0.028 in the experiment on DLD1 [3] and 0.887 ± 0.076 in the experiment with SW480 [4].

Turning to `C=C(C)[C@@H]1CC[C@]2(C(=O)O[C@@H]3O[C@H](CO[C@@H]4O[C@H](CO)[C@@H](O[C@@H]5O[C@@H](C)[C@H](O)[C@@H](O)[C@H]5O)[C@H](O)[C@H]4O)[C@@H](O)[C@H](O)[C@H]3O)CC[C@]3(C)[C@H](C[C@H]4OC(=O)C[C@@H](O)[C@]5(C)[C@@H]4[C@@]3(C)CC[C@H]5C(=C)C)[C@@H]12` [Chiisanoside (5)], the values for the cell viability with DLD1 [1], with HCT116 and with SW480 [2] were 0.873 ± 0.16, 0.958 ± 0.074 and 0.945 ± 0.059, respectively. The results for the “TCF/Wnt firefly luciferase reporter signal” value in the experiment on DLD1 [3] and in the experiment with SW480 [4] were 0.817 ± 0.059 and 0.948 ± 0.12, respectively.

Regarding `CC([C@H](O)c1ccccc1)N(C)C` (stereo not given in full), the values for the cell viability in the experiment on DLD1 [1], in the experiment with HCT116 and in the experiment on SW480 [2] were 0.991 ± 0.0014, 1.015 ± 0.0071 and 0.966 ± 0.091, respectively. Besides, the “TCF/Wnt firefly luciferase reporter signal” value in the experiment on DLD1 [3] turned out to be 0.915 ± 0.09; in the experiment on SW480 [4] it was 0.975 ± 0.05.

For the compound `CCOC(=O)c1cncn1[C@H](C)c1ccccc1`, the cell viability with DLD1 [1] was 1.04 ± 0.035; with HCT116, 0.987 ± 0.018; in the experiment with SW480 [2] it was 0.9905 ± 0.0078. Further, the results for the “TCF/Wnt firefly luciferase reporter signal” value in the experiment with DLD1 [3] and in the experiment with SW480 [4] were 0.965 ± 0.013 and 0.995 ± 0.022, respectively.

Regarding `CNC(=O)Oc1ccc2c(c1)[C@]1(C)CCN(C)[C@@H]1N2C`, the cell viability with DLD1 [1] turned out to be 0.948 ± 0.0071; in the experiment with HCT116, 0.889 ± 0.12; in the experiment with SW480 [2], 0.966 ± 0.047. For the same compound, the “TCF/Wnt firefly luciferase reporter signal” value stood at 1.08 ± 0.12 in the experiment on DLD1 [3] and 0.989 ± 0.072 in the experiment with SW480 [4].

These data come from the supplement of paper PMC6522484.
